This is part of a sample that, as a whole, favours compounds with a hit. Of some 83,000 tested, about 20% had one in any assay.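 Cells were grown in 96-well plates and exposed to the test compound at a single concentration for 48 hours; results are reported as percent growth, with values below 10 considered active.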 Activity calls are given as the source filed them.
Columns and labels:
Assay in all cases: NCI-60 one-dose screen, 48 h (100 = growth as untreated, 0 = no growth, -100 = all killed)
Conditions in all cases: 10 µM unless noted
T-47D breast = tested on: T-47D breast
BT-549 breast = tested on: BT-549 breast
MDA-MB-435 melanoma = tested on: MDA-MB-435 melanoma
SW-620 colon = tested on: SW-620 colon
MCF7 breast = tested on: MCF7 breast
HCT-116 colon = tested on: HCT-116 colon
HCC-2998 colon = tested on: HCC-2998 colon
KM12 colon = tested on: KM12 colon

Measured: growth

COc1ccc(/C=C2\N=C(Nc3ccccc3)N(NC(=O)c3ccccn3)C2=O)cc1
inactive: T-47D breast 63.6% | BT-549 breast 94.1% | MDA-MB-435 melanoma 98.7% | SW-620 colon 102% | MCF7 breast 87.5% | HCT-116 colon 90.1% | HCC-2998 colon 105% | KM12 colon 96.1%

Cn1c(=O)c(C#N)c(-c2ccco2)n2c(S(=O)(=O)Cc3ccccc3)nnc12
inactive: T-47D breast 90.6% | BT-549 breast 73.7% | MDA-MB-435 melanoma 83% | SW-620 colon 99.5% | MCF7 breast 74.9% | HCT-116 colon 75.8% | HCC-2998 colon 102% | KM12 colon 93.7%

CCOC(=O)n1cc(C2=C(c3ccc(OC)c(OC)c3)COC2=O)c2ccccc21
inactive: T-47D breast 48.8% | SW-620 colon 26.5% | MCF7 breast 14.9% | HCC-2998 colon 19.2%
active: BT-549 breast 0.425% | MDA-MB-435 melanoma -18.4% | HCT-116 colon 4.07% | KM12 colon 2.26%

N#Cc1c(N2CCOCC2)nc(=S)[nH]c1-c1ccco1
active: HCC-2998 colon -21%
inactive: T-47D breast 18.9% | BT-549 breast 60.4% | MDA-MB-435 melanoma 86.3% | SW-620 colon 83.8% | MCF7 breast 26.7% | HCT-116 colon 82.4% | KM12 colon 65.3%

CCCCNC(=O)NS(=O)(=O)Cc1ccccc1
inactive: T-47D breast 113% | BT-549 breast 104% | MDA-MB-435 melanoma 116% | SW-620 colon 108% | MCF7 breast 96.6% | HCT-116 colon 112% | HCC-2998 colon 110% | KM12 colon 109%

N=C(N)c1ccc(-c2ccc(-c3ccc(-c4cccs4)s3)s2)cc1F
inactive: T-47D breast 87.7% | BT-549 breast 99.3% | MDA-MB-435 melanoma 94.1% | SW-620 colon 91.5% | MCF7 breast 64.9% | HCT-116 colon 83.6% | HCC-2998 colon 69% | KM12 colon 100%

CC1(C)C(=O)/C(=C\c2cccnc2)C[C@]2(C)[C@H]3CC[C@@H]4[C@H]5[C@H](C(=O)/C=C/c6cccnc6)CC[C@]5(C(=O)O)CC[C@@]4(C)[C@]3(C)CC[C@@H]12
active: T-47D breast -10% [100 µM] | BT-549 breast -32.2% [100 µM] | MDA-MB-435 melanoma -78.2% [100 µM] | SW-620 colon -21.8% [100 µM] | MCF7 breast -41.9% [100 µM] | HCT-116 colon -56.7% [100 µM] | HCC-2998 colon -76.4% [100 µM] | KM12 colon -82.1% [100 µM]

CC1(C)[C@@H](NOCCCN)CC[C@]2(C)[C@H]3C(=O)C=C4[C@@H]5C[C@](C)(C(=O)O)CC[C@]5(C)CC[C@@]4(C)[C@]3(C)CC[C@@H]12
active: T-47D breast -29.8% [100 µM] | BT-549 breast -23.2% [100 µM] | MDA-MB-435 melanoma -59.1% [100 µM] | SW-620 colon -43.3% [100 µM] | MCF7 breast -25.2% [100 µM] | HCT-116 colon -87.4% [100 µM] | HCC-2998 colon -50% [100 µM] | KM12 colon -65.8% [100 µM]

COc1ccc(C2=C(c3cn(C)c4ccccc34)C(=O)OC2)cc1OC
inactive: T-47D breast 23.8% | BT-549 breast 45.9% | SW-620 colon 19.7% | MCF7 breast 18.8% | HCT-116 colon 29.3% | HCC-2998 colon 65.9% | KM12 colon 26.4%
active: MDA-MB-435 melanoma -8.21%

CCC(Br)(CC)C(=O)c1ccc(OCC(=O)O)c(Cl)c1Cl
inactive: T-47D breast 112% | BT-549 breast 79.1% | MDA-MB-435 melanoma 101% | SW-620 colon 112% | MCF7 breast 92.8% | HCT-116 colon 102% | HCC-2998 colon 91.5% | KM12 colon 103%

C[C@H]1[C@H](C)CC[C@]2(COC(=O)CCC(=O)O)CC[C@]3(C)C(=CC[C@@H]4[C@@]5(C)CCCNC(C)(C)[C@@H]5CC[C@]43C)[C@H]12
inactive: T-47D breast 36.7% [100 µM] | BT-549 breast 64% [100 µM] | MDA-MB-435 melanoma 79.6% [100 µM] | SW-620 colon 87.7% [100 µM] | MCF7 breast 54.9% [100 µM] | HCT-116 colon 40.5% [100 µM] | HCC-2998 colon 71.9% [100 µM] | KM12 colon 78% [100 µM]

C=C(C)[C@@H]1CC[C@]2(C(=O)NCCNCCNC(=O)OC(C)(C)C)CC[C@]3(C)[C@H](CC[C@@H]4[C@@]5(C)CCC(=O)C(C)(C)[C@@H]5CC[C@]43C)[C@@H]12
inactive: T-47D breast 28% [100 µM] | BT-549 breast 54.2% [100 µM] | MDA-MB-435 melanoma 36.8% [100 µM] | SW-620 colon 28.8% [100 µM] | MCF7 breast 22.2% [100 µM] | HCT-116 colon 17.5% [100 µM] | HCC-2998 colon 60.5% [100 µM] | KM12 colon 34.3% [100 µM]

COc1ccc2nc3c(cc2c1)C(=O)CC(C(F)(F)F)C3 (configuration not stated)
active: MDA-MB-435 melanoma -47.7%
inactive: T-47D breast 41.1% | BT-549 breast 61% | SW-620 colon 41.5% | MCF7 breast 83.1% | HCT-116 colon 11.9% | HCC-2998 colon 84% | KM12 colon 11.6%

CCCCCCSc1ncnc2nc[nH]c12
inactive: T-47D breast 73.1% | BT-549 breast 82.6% | MDA-MB-435 melanoma 84.9% | SW-620 colon 101% | MCF7 breast 94.6% | HCT-116 colon 85.1% | HCC-2998 colon 93.5% | KM12 colon 86%

Nc1nc(SCc2cccc([N+](=O)[O-])c2)c2[nH]cnc2n1
inactive: T-47D breast 92.4% | BT-549 breast 103% | MDA-MB-435 melanoma 104% | SW-620 colon 107% | MCF7 breast 88% | HCT-116 colon 101% | HCC-2998 colon 112% | KM12 colon 99.8%

N#C/C(C(=O)c1ccccc1)=C1/C(=O)Nc2ccc(F)cc21
inactive: T-47D breast 80.5% | BT-549 breast 102% | MDA-MB-435 melanoma 107% | SW-620 colon 101% | MCF7 breast 96.4% | HCT-116 colon 103% | HCC-2998 colon 104% | KM12 colon 109%

CC(C)=CC/C=C(/C)[C@H]1CC[C@]2(C)[C@@H]1CC[C@@H]1[C@@]3(C)CCC(=O)NC(C)(C)[C@@H]3CC[C@]12C
active: T-47D breast -3.77% [100 µM] | BT-549 breast -0.884% [100 µM] | MDA-MB-435 melanoma -4.47% [100 µM] | SW-620 colon -58.8% [100 µM] | MCF7 breast 8.52% [100 µM] | HCT-116 colon -37.4% [100 µM] | HCC-2998 colon 5.26% [100 µM] | KM12 colon -56% [100 µM]

COc1cc(OC)c(/C=C/C(=O)c2c(N)cc(OC)cc2OC)c(OC)c1
inactive: T-47D breast 49.9% | BT-549 breast 19.3% | SW-620 colon 15% | MCF7 breast 25% | HCT-116 colon 14.8% | HCC-2998 colon 29.4% | KM12 colon 11.5%
active: MDA-MB-435 melanoma -27.3%

Cc1cccc(C[C@H](NC(=O)Nc2ccc(Cl)cc2F)C(=O)N[C@@H]2C(=O)N3C[C@H](O)C[C@H]3C(=O)N3CCN(C)C[C@H]3C(=O)N[C@@H](C)C(=O)N3C[C@H](C)C[C@H]3C(=O)O[C@H]2C)c1
active: HCT-116 colon 9.83%
inactive: T-47D breast 21.5% | BT-549 breast 17.2% | MDA-MB-435 melanoma 22.1% | SW-620 colon 42.4% | MCF7 breast 23% | HCC-2998 colon 34.5% | KM12 colon 40.5%

Fc1cc2[nH]ncc2c2c3c(c(-c4cn[nH]c4C(F)(F)F)nc12)C1CCC3C1 (configuration not stated)
inactive: MDA-MB-435 melanoma 22.8% | HCC-2998 colon 14.7%
active: T-47D breast 3.94% | BT-549 breast -60.7% | SW-620 colon 2.37% | MCF7 breast 2.59% | HCT-116 colon 1.87% | KM12 colon 7.9%

C=C(C)[C@@H]1CC[C@]2(C(N)=O)CC[C@]3(C)[C@H](CC[C@@H]4[C@@]5(C)C/C(=C/c6cccnc6)C(=O)C(C)(C)[C@@H]5CC[C@]43C)[C@@H]12
active: T-47D breast 1.22% [100 µM] | MDA-MB-435 melanoma 0.0948% [100 µM] | SW-620 colon 3.53% [100 µM] | HCT-116 colon 5.4% [100 µM] | HCC-2998 colon -15.9% [100 µM] | KM12 colon -3.05% [100 µM]
inactive: BT-549 breast 14.1% [100 µM] | MCF7 breast 10.8% [100 µM]

C[C@@H]1C[C@H]2C(=O)O[C@@H](C)[C@H](NC(=O)[C@H](Cc3cc(F)cc(F)c3)NC(=O)Nc3ccc(C4CC4)cc3F)C(=O)N3CCC[C@H]3C(=O)N3CCCC[C@H]3C(=O)N[C@@H](C)C(=O)N2C1
inactive: SW-620 colon 27.7% | MCF7 breast 12.7% | KM12 colon 15.6%
active: T-47D breast 5.43% | BT-549 breast -1.76% | MDA-MB-435 melanoma 3.38% | HCT-116 colon -4.75% | HCC-2998 colon -10.3%

CCCCCCCCN(CCCCCCCC)CC(O)c1ccc(Cl)c(C)c1Cl (configuration not stated)
inactive: T-47D breast 75.9% | BT-549 breast 117% | MDA-MB-435 melanoma 91.4% | SW-620 colon 44.5% | MCF7 breast 90.4% | HCT-116 colon 63.5% | HCC-2998 colon 85.3% | KM12 colon 79.6%

CCN(CC)CCSC(=O)C(O)(c1ccccc1)C1CCCC1 (configuration not stated)
inactive: T-47D breast 109% | BT-549 breast 109% | MDA-MB-435 melanoma 115% | SW-620 colon 102% | MCF7 breast 114% | HCT-116 colon 109% | HCC-2998 colon 90.3% | KM12 colon 79.4%

CCOC(=O)c1cc(C#N)n2ncc3ccccc3c12
inactive: T-47D breast 92.2% | BT-549 breast 91.5% | MDA-MB-435 melanoma 103% | SW-620 colon 98% | MCF7 breast 87.2% | HCT-116 colon 90.8% | HCC-2998 colon 104% | KM12 colon 102%

O=C(N=c1n(-c2ccccc2)nc2n1CCN2C1=NCCN1)c1ccc(Cl)cc1
inactive: T-47D breast 83.9% | BT-549 breast 101% | MDA-MB-435 melanoma 42.1% | SW-620 colon 79.5% | MCF7 breast 86.4% | HCT-116 colon 103% | HCC-2998 colon 73% | KM12 colon 99.3%

Fc1cc2[nH]ncc2c2c3c(c(-c4cn[nH]c4)nc12)CCCC3
inactive: HCC-2998 colon 16.5%
active: T-47D breast -19.3% | BT-549 breast -17.3% | MDA-MB-435 melanoma 5.22% | SW-620 colon 5.91% | MCF7 breast 3.02% | HCT-116 colon 5.6% | KM12 colon 5.18%

O=C1CC(c2ccccc2)Cc2nc3ccc(Cl)cc3cc21 (configuration not stated)
inactive: T-47D breast 75.5% | SW-620 colon 23% | MCF7 breast 54%
active: BT-549 breast 4.62% | MDA-MB-435 melanoma -38.6% | HCT-116 colon 5.45% | HCC-2998 colon 5.28% | KM12 colon 1.73%

O=c1cc(-c2ccccc2)oc2c(O)c(O)ccc12
inactive: T-47D breast 68.2% | BT-549 breast 67.4% | MDA-MB-435 melanoma 68.8% | SW-620 colon 58% | MCF7 breast 60.9% | HCT-116 colon 39% | HCC-2998 colon 74.8% | KM12 colon 65.3%
